Compounds with a hit are over-represented: about 7.6% of the library has one in this group of screens.
VP16 counter: VP16 counterscreen qHTS for inhibitors of ROR gamma transcriptional activity. Drosophila S2 Gal4-VP16 UAS-luciferase, luminescence, 20 h. AID 2546, 2010. Potency, µM (highest dose often 53.6 µM), usual class: inhibitors. 3.5% of 310,000 active;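 note: Gal4-VP16 expression switched on by copper sulfate through the metallothionein promoter; nearly all actives have a fitted effect of over 50% in size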
p53 reactivator: qHTS assay for re-activators of p53 using a Luc reporter | H1299 p53-A138V BP100-luciferase reporter, luminescence, 24 h | Potency, µM (highest dose often 92.2 µM), most hits filed as activators | 0.063% of 320,000 active | AID 504706, 2011; note: nearly all actives have a fitted effect of over 45% in size
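p53-null H1299 cells stably carrying temperature-sensitive p53-A138V and a BP100-luciferase reporter were pinned with compounds (4-point, 1:5 series) and held 24 hrs at 37 deg C. Luminescence was read 10 min after detection reagent.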
RORg inh: qHTS for inhibitors of ROR gamma transcriptional activity; Nuclear receptor ROR-gamma (Mus musculus), P51450; Drosophila S2 Gal4-RORgamma UAS-luciferase reporter, 20 h; Potency, µM (doses to about 53.6 µM), hits mostly inhibitors; 5.4% of 310,000 active; note: nearly all actives have a fitted effect of over 60% in size
Target sequence (P51450 whole entry, looked up, the tested form may be a part): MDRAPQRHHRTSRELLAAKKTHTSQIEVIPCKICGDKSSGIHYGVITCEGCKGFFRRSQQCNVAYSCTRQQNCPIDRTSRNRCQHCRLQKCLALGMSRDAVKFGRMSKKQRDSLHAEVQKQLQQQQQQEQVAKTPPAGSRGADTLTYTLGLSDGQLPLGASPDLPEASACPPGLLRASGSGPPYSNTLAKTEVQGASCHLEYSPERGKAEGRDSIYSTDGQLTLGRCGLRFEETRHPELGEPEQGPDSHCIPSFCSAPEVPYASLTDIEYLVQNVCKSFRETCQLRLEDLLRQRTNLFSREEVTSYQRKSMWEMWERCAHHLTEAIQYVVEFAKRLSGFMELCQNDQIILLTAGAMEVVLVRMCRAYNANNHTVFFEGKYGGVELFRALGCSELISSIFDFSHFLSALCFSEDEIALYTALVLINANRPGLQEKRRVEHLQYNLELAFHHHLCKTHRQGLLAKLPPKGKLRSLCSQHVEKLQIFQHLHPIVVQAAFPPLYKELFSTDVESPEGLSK
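Using a luciferase readout, inhibitors were identified by reduced reporter activity in Drosophila cells coexpressing a copper-inducible Gal4–ROR gamma fusion and UAS-driven Photinus luciferase, incubated 20 hr after 700 uM copper sulfate.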
ELG1 DNA repair: qHTS screen for small molecules that inhibit ELG1-dependent DNA repair in human embryonic kidney (HEK293T) cells expressing luciferase-tagged ELG1; HEK293T ELG1-luciferase reporter, luminescence, 16 h; DNA damage induced by 5-fluorouridine; Potency, µM (titrated, usually from 46.1 µM), actives largely listed as inhibitors; 2.3% of 330,000 active; AID 504467, 2011; note: nearly all actives have a fitted effect of over 55% in size
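DMSO vehicle served as the neutral condition. Each well held 2,000 cells given 5-fluorouridine plus compound; after 16 hr at 37 °C/5% CO2, ONE-Glo was added and luciferase measured 30 min later.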
Giardia kill: Small Molecules that selectively kill Giardia lamblia: qHTS. Giardia lamblia trophozoite viability. activity change, % at 7.66 µM, hits read low. 0.15% of 340,000 active. AID 540267, 2011; in the data active = activity change below about -80%; inconclusive = between about -30% and that limit;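 note: parasites exposed to compound for two days anaerobically before the ATP read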
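Viability, read as ATP luminescence: trophozoites at 100 cells/well, compound added, 48 hrs anaerobic at 37 deg C, then 15-30 min room-temperature development before reading.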
BRCA1 expr up: qHTS Assay to Identify Small Molecule Activators of BRCA1 Expression. MCF7-BRCA1-FFLuc reporter, luminescence, 48 h; response scale: scaled: vehicle 0%, 10 µM genistein 100%. Potency, µM (series often up to 46.1 µM), usual class: activators. 1.1% of 380,000 active. AID 624202, 2012; note: nearly all actives have a fitted effect of over 80% in size
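Reporter cells (MCF7, BRCA1 promoter-firefly luciferase) received library compounds across a concentration series for 48 h. End-point luminescence was measured and concentration-effect curves derived after normalization.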
Each line names hits and unclear results; the compound was inactive in the other large screens. Unless noted, calls come from the whole dose curve; as a rule, active = well fitted curve in the direction sought with a large enough effect; inconclusive = small, poorly fitted or top-dose-only effect, or another doubt; inactive = no such curve, though single readings can be large; an effect the other way counts as inactive or inconclusive.

Cc1ccc(OCCn2cc(/C=C(\C#N)C(=O)NCC3CCCO3)c3ccccc32)cc1 (configuration not stated)	RORg inh inconclusive, ELG1 DNA repair inconclusive
CN(CC(=O)Nc1cccc(F)c1)C(=O)CCCc1nc2ccccc2c(=O)[nH]1	none (no result: VP16 counter, RORg inh)
CC(C)c1nnc(NC(=O)c2nc(S(=O)(=O)Cc3ccccc3)ncc2Cl)s1	VP16 counter 11µM, RORg inh 22µM, ELG1 DNA repair inconclusive
Cc1cc(NC(=O)C2CCCCC2)nc2c1c(=O)oc1ccccc12	none
O=c1oc(CCCO)cc2ccc(/C=C/c3cccc([N+](=O)[O-])c3)cc12	ELG1 DNA repair inconclusive, BRCA1 expr up 6.31µM (no result: VP16 counter, RORg inh)
O=C(Cc1csc(Nc2nc(=S)[nH]c3ccccc23)n1)NCc1ccc(Cl)cc1	VP16 counter 10µM, RORg inh 3.55µM
CCOC(=O)N1CCC(NS(=O)(=O)c2ccc3c(c2)CCN3C(C)=O)CC1	ELG1 DNA repair 18µM
CC(C)CCn1nnnc1C(c1ccc(F)cc1)N1CCN(C(=O)c2ccco2)CC1 (configuration not stated)	none
CC1(C)Cc2c(sc(NC(=O)c3ccc(C(=O)c4ccccc4)cc3)c2C(N)=O)C(C)(C)N1	VP16 counter 13µM, RORg inh inconclusive, ELG1 DNA repair inconclusive
COCc1nc2ccccc2n1Cc1ccc(Br)cc1	VP16 counter inconclusive, RORg inh 10µM, ELG1 DNA repair inconclusive
N#Cc1ccc(CN2CCC3(CC2)CCN(C(=O)c2cnccn2)CC3)cc1	none (no result: p53 reactivator, ELG1 DNA repair, Giardia kill, BRCA1 expr up)
Oc1ccccc1/C=N/Nc1ccnc(SCc2ccccc2)n1	VP16 counter 0.32µM, RORg inh 0.35µM
COC(=O)c1ccccc1OCc1cc(=O)oc2ccc(C)cc12	none (no result: VP16 counter, p53 reactivator, RORg inh, ELG1 DNA repair, Giardia kill)
Nc1nnc(SCC(=O)c2ccccc2)s1	ELG1 DNA repair inconclusive
CC1CCc2c(sc(NC(=O)C3=COCCO3)c2C(N)=O)C1 (configuration not stated)	p53 reactivator inconclusive, ELG1 DNA repair inconclusive, BRCA1 expr up 7.1µM (no result: VP16 counter, RORg inh)
S=c1nc[nH]c2c1cnn2-c1ccccc1	VP16 counter 3.98µM, RORg inh 3.55µM, ELG1 DNA repair inconclusive
Cc1ccc(Cn2c(Cc3ccccc3)nc3ccccc32)cc1	VP16 counter inconclusive, RORg inh 8.91µM
COc1ccccc1/C=N/N1C(=O)C(CC(=O)Nc2ccc([N+](=O)[O-])cc2OC)SC1=Nc1cccc(C)c1C (configuration not stated)	RORg inh inconclusive, ELG1 DNA repair 5.8µM (no result: Giardia kill, BRCA1 expr up)
COc1ccccc1OCc1n[nH]c(=S)n1Cc1ccccc1	none
CC1CC(C)(C)NC(=S)N1CCCC(=O)Nc1ccc2c(c1)OCCO2 (configuration not stated)	ELG1 DNA repair inconclusive, BRCA1 expr up 13µM
O=C(CCc1ccccc1)Nc1nnc(-c2ccccn2)o1	VP16 counter inconclusive, RORg inh inconclusive
O=C(NCc1cccs1)C(=O)NCC(c1ccco1)N1CCN(c2ccccc2F)CC1 (configuration not stated)	ELG1 DNA repair 18.3µM
CCOC(=O)c1ccc(NC(=S)Nc2ccccn2)cc1	p53 reactivator inconclusive, RORg inh 3.2µM, ELG1 DNA repair inconclusive
Cc1cc(OCC(=O)NCCCN2CCOCC2)c2c(C)cc(=O)oc2c1	none
CC1CCCC(NC(=O)COC(=O)c2ccc(N(C)C)cc2)C1C (configuration not stated)	none
CCCc1noc(-c2ccc(NCc3ccccc3OC)c([N+](=O)[O-])c2)n1	none (no result: VP16 counter, p53 reactivator, RORg inh, ELG1 DNA repair, Giardia kill)
COCc1cc(C)nc2sc(C(=O)Nc3cccc(OC)c3)c(N)c12	ELG1 DNA repair inconclusive, BRCA1 expr up 2.51µM
COc1ccc(/C=N/NC(=O)CSCC(=O)Nc2ccccc2)cc1OC	none
COc1ccc(-c2cnc3c(NC(C)=O)cc(-c4cccc(NS(C)(=O)=O)c4)cn23)cc1OC	none (no result: VP16 counter, p53 reactivator, RORg inh, ELG1 DNA repair, Giardia kill)
COc1ccc2nc(NNC(=O)c3cc(=O)c4ccccc4o3)sc2c1	VP16 counter inconclusive, RORg inh 8.91µM
COc1ccc(OCC(O)CN2CCC(CN3C(=O)c4cccc5cccc(c45)C3=O)CC2)cc1 (configuration not stated)	none
CC(=O)NC(c1ccco1)c1ccc2cccnc2c1O (configuration not stated)	VP16 counter 11.2µM, p53 reactivator inconclusive, RORg inh 3.55µM, ELG1 DNA repair inconclusive
Cc1cccc(-n2cc(-c3ccccc3)c3c(N4CCOCC4)ncnc32)c1	ELG1 DNA repair 18µM
CCC(=O)NC(c1cc(Cl)c2cccnc2c1O)C1CC1 (configuration not stated)	p53 reactivator inconclusive, ELG1 DNA repair inconclusive (no result: VP16 counter, RORg inh)
COCCN(C(=S)Nc1cc(C)cc(C)c1)C(C)c1cccs1 (configuration not stated)	VP16 counter 22µM, RORg inh 10µM
CN(C)c1ccc(/C=N/NC(=O)c2ccc(Cl)cc2)cc1	RORg inh 8.91µM
C=CCNC(=O)/C(C#N)=C/c1ccc(OS(=O)(=O)c2ccc(C)cc2)c(OC)c1	VP16 counter inconclusive, RORg inh 11µM, ELG1 DNA repair inconclusive
Cn1cccc1/C=C1\CCc2ccccc2C1=O	p53 reactivator inconclusive, RORg inh 13µM, ELG1 DNA repair inconclusive, Giardia kill inconclusive, BRCA1 expr up inconclusive
Cc1cccc(NC(=O)c2nc[nH]c2C(=O)NCCCCCNC(=O)OC(C)(C)C)c1	ELG1 DNA repair 20.6µM (no result: VP16 counter, RORg inh)
c1ccc(N2CCN(CCCOc3ccc4c(c3)OCO4)CC2)cc1	none (no result: p53 reactivator, ELG1 DNA repair, Giardia kill, BRCA1 expr up)
COc1cc(O)oc1C=Nc1ccccc1	none
Cc1c(NC(=S)NC(=O)c2ccccc2Br)c(=O)n(-c2ccccc2)n1C	none
Cc1ccc(NC(=O)CSc2nnc3ccc(-c4ccncc4)nn23)cc1	ELG1 DNA repair 5.8µM (no result: VP16 counter, RORg inh)
CCOc1cc(/C=C\[N+](=O)[O-])ccc1OCC(=O)N1CCOCC1	VP16 counter 5.6µM, RORg inh 4.5µM
COc1cc2c(C)nc3c(c(C)nn3-c3ccccc3)c2cc1OC	none
COc1ccc2c(c1OC)C(=O)OC2Nc1nc(-c2cc3cc(Br)ccc3oc2=O)cs1 (configuration not stated)	ELG1 DNA repair inconclusive

Screening data: PubChem BioAssay, National Center for Advancing Translational Sciences (NCATS)
